# Source: PubChem BioAssay (EPA / NIEHS)
# Some compounds were tested as several samples or in several runs, with calls that do not always agree. The source made the active and inactive calls. The calls were made as follows, unless noted: active = hit-call score of the fitted dose curve at least 0.9, where 1 is the maximum; inactive = score below 0.9.
# What was measured:
# [1] = CCTE_Shafer_MEA_dev_burst_duration_mean: CCTE's Neural Network Formation Assay for Mean Burst Duration, Shafer Lab (AID 2284045);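 as to AC50: curve fitted for loss meaning shorter burst duration than DMSO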
# Procedure, shortened: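 Primary rat cortical neurons on 48-well 16-electrode MEA plates, exposed from day 0 with renewal at DIV 5 and 9; spontaneous activity recorded on days 5, 7, 9, 12. Well-mean burst duration across bursting electrodes, collapsed as trapezoidal AUC; DMSO baseline.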
# [2] = CCTE_Shafer_MEA_dev_interburst_interval_mean: CCTE's Neural Network Formation Assay for Mean Interburst Interval, Shafer Lab (AID 2284046);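 also: well-mean interburst interval of bursting electrodes as AUC over four recording days; curve fitted for decrease in interburst interval relative to DMSO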
# Procedure, shortened: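 Primary rat cortical neurons on PEI-coated 48-well MEA plates (laminin added with cells at plating) (16 electrodes/well), exposed from plating day 0 with renewal at DIV 5 and 9. Mean inter-burst interval averaged over bursting electrodes, AUC across days 5, 7, 9, 12; DMSO baseline.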
# [3] = CCTE_Shafer_MEA_dev_inter_network_spike_interval_mean: CCTE's Neural Network Formation Assay for Mean Inter-network Spike Interval, Shafer Lab (AID 2284047);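 as to AC50: potency for a decrease in mean inter-network spike interval below DMSO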
# Procedure, shortened: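 Mean time between consecutive network-spike peaks, recorded extracellularly (adaptive spike detection) on DIV 5, 7, 9 and 12, summarized as trapezoidal AUC. Rat cortical cultures on MEAs dosed continuously days 0–12, re-dosed at feeds; loss-of-signal fit relative to DMSO.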
# [4] = CCTE_Shafer_MEA_dev_network_spike_number: CCTE's Neural Network Formation Assay for Number of Network Spikes, Shafer Lab (AID 2284048);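 also: synchronized bursts across electrodes counted on days 5 7 9 12 and integrated as AUC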;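 as to AC50: fit as a loss of signal meaning fewer network spikes than DMSO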
# Procedure, shortened: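 Primary rat cortical neurons on PEI/laminin 48-well MEA plates, dosed from plating day 0 for 12 days, renewed at DIV 5 and 9. Network spike counts recorded DIV 5, 7, 9, 12, collapsed as trapezoidal AUC; DMSO baseline.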
# [5] = CCTE_Shafer_MEA_dev_network_spike_peak: CCTE's Neural Network Formation Assay for Mean Number of Electrodes in Network Spike, Shafer Lab (AID 2284049);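 as to AC50: fitted for loss of signal meaning fewer electrodes in network spikes than DMSO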
# Procedure, shortened: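 Network-spike peak electrode count from recordings on days 5, 7, 9 and 12 was combined as trapezoidal area under the curve. Rat cortical cultures were treated continuously from plating, with compound renewed at each feed (DIV 5, 9); fits versus DMSO.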
# [6] = CCTE_Shafer_MEA_dev_spike_duration_mean: CCTE's Neural Network Formation Assay for Mean Spike Duration, Shafer Lab (AID 2284051);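 also: mean network spike duration pooled as area under curve over DIV 5 to 12 recordings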;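 as to AC50: potency for a decrease in mean network spike duration versus DMSO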
# Procedure, shortened: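 Spontaneous activity was recorded on days 5, 7, 9 and 12 from rat cortical cultures grown on microelectrode arrays and dosed continuously from day 0, with media and compound renewed after the DIV 5 and 9 recordings. Network-spike duration was collapsed by area under the curve.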
# [7] = CCTE_Shafer_MEA_dev_per_network_spike_spike_number_mean: CCTE's Neural Network Formation Assay for Mean Number of Spikes in a Network Spike, Shafer Lab (AID 2284053);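 as to AC50: fitted as decrease in spikes per network spike relative to DMSO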
# Procedure, shortened: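 Mean spike count within each network spike, taken in a 0.05 s window at its peak, was recorded on days 5, 7, 9 and 12 and integrated as trapezoidal area under the curve. Rat cortical cultures on MEA plates received continuous compound from day 0, refreshed at medium changes on DIV 5 and 9.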
# [8] = CCTE_Shafer_MEA_dev_per_network_spike_spike_percent: CCTE's Neural Network Formation Assay for Percent of Spikes in a Network Spike, Shafer Lab (AID 2284054)
# Procedure, shortened: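 Rat primary cortical neurons were grown on 48-well MEA plates (16 electrodes/well), exposed from plating day 0 through day 12, with treatment renewed on DIV 5 and 9. Percent of spikes within 0.05 s network-spike peaks was measured, summarised as AUC across days 5, 7, 9, 12.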
# DIO2 (gene 1734) = assay: CCTE_GLTED_hDIO2: CCTE's human Deiodinase 2 (DIO2) Inhibition Assay, Great Lakes Toxicology and Ecology Division (GLTED) Lab (AID 2284050; active = hit-call score of the fitted dose curve at least 0.9, where 1 is the maximum)
# Description: CCTE_GLTED_hDIO2 is a cell-free, single-readout assay designed to test the inhibitory activity of chemicals toward human iodothyronine Deiodinase type 2 (DIO2) enzyme. Enzyme is incubated in presence of test chemical for 3 hours during which uninhibited enzyme liberates free iodide from substrate. Free iodide is measured in a second step using the Sandell-Kolthoff method.CCTE_GLTED_hDIO2 is the assay component measured from the CCTE_GLTED_hDIO2 assay. It is designed to make measurements of enzyme activity, a form of enzyme reporter, as detected with absorbance signals by spectrophotometry.Data from the assay component CCTE_GLTED_hDIO2 was analyzed into 1 assay endpoint. This assay endpoint, CCTE_GLTED_hDIO2, was analyzed in the positive analysis fitting direction relative to DMSO as the negative control and baseline of activity. Using a type of enzyme reporter, loss-of-signal activity can be used to understand changes in the enzymatic activity as they relate to the gene DIO2. Furthermore, this assay endpoint can be referred to as a primary readout, because the performed assay has only produced 1 assay endpoint. To generalize the intended target to other relatable targets, this assay endpoint is annotated to the 'deiodinase' intended target family, where the subfamily is 'deiodinase Type 2'.
# Human deiodinase type 2 (hDIO2) assay, developed at Great Lakes Toxicology and Ecology Division (GLTED) within the EPA's Center for Computational Toxicology and Exposure (CCTE), is designed to test the chemicals' ability to inhibit DIO2. Assay is based on iodide release measured by the Sandell-Kolthoff method and is run in 96-well plate format with assay plates run in triplicate (n=3). The method used for the deiodinase assay was largely based on Renko et al. (2012, 2015). These works describe the utilization of the SK reaction to measure deiodinase-liberated iodide in a 96-well-plate format. The SK reaction is based on the reduction of the yellow-colored cerium IV to the non-colored cerium III by arsenic, with the rate of this reaction increased in the presence of iodide in a concentration-dependent manner (Sandell and Kolthoff, 1937). Iodinated test chemicals can interfere as competitive inhibitors, or if the stock chemical has contaminating free-iodide present. Other chemicals, e.g.: nitrite, iron, and thiocyanate can interfere with the Sandell-Kolthoff reaction (see Sandell and Kolthoff, 1937).
# DIO3 (gene 1735) = assay: CCTE_GLTED_hDIO3: CCTE's human Deiodinase 3 (DIO3) Inhibition Assay, Great Lakes Toxicology and Ecology Division (GLTED) Lab (AID 2284055; active = hit-call score of the fitted dose curve at least 0.9, where 1 is the maximum;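 also: potency is for inhibition seen as loss of released iodide signal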)
# Procedure, shortened: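 Cell-free assay with human DIO3 enzyme produced by adenovirus expression; enzyme incubated with test chemical for 3 hours. Liberated iodide then measured by Sandell-Kolthoff absorbance; loss of signal versus DMSO baseline indicates inhibition, run in triplicate.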
structure (smiles),measurement,setting,value
CCCc1cc(=O)[nH]c(=S)[nH]1,outcome,[1],inactive
same,outcome,[2],inactive
same,outcome,[3],inactive
same,outcome,[4],inactive
same,AC50,[5],23 µM (active)
same,outcome,[5],inactive
same,AC50,[6],20.7 µM (active)
same,outcome,[6],inactive
same,AC50,[7],25 µM (active)
same,outcome,[7],inactive
same,AC50,[8],24.9 µM (active)
same,outcome,[8],inactive
OC[C@@H](O)[C@@H](O)[C@H](O)[C@H](O)CO,outcome,[1],inactive
same,outcome,[2],inactive
same,outcome,[3],inactive
same,outcome,[4],inactive
same,outcome,[5],inactive
same,outcome,[6],inactive
same,outcome,[7],inactive
same,outcome,[8],inactive
CC(C)c1ccc(C(=O)N=C(N)N)cc1S(C)(=O)=O,outcome,[1],inactive
same,outcome,[2],inactive
same,outcome,[3],inactive
same,outcome,[4],inactive
same,outcome,[5],inactive
same,outcome,[6],inactive
same,outcome,[7],inactive
same,outcome,[8],inactive
CC=Cc1ccc(O)c(OC)c1,AC50,DIO2 (gene 1734),68 µM (active)
same,AC50,DIO3 (gene 1735),14.9 µM (active)
Cc1cc(=O)[nH]c(=S)[nH]1,outcome,[1],inactive
same,outcome,[2],inactive
same,outcome,[3],inactive
same,outcome,[4],inactive
same,outcome,[5],inactive
same,outcome,[6],inactive
same,outcome,[7],inactive
same,outcome,[8],inactive
CC1=C(/C=C/C(C)=C/C=C/C(C)=C/CO)C(C)(C)CCC1,AC50,DIO2 (gene 1734),47 µM (active)
same,AC50,DIO3 (gene 1735),28.3 µM (active)
CCCCC(CC)COC(=O)CC(C(=O)OCC(CC)CCCC)S(=O)(=O)O (stereo not given),AC50,DIO2 (gene 1734),85.1 µM (active)
same,AC50,DIO3 (gene 1735),92.2 µM (active)
O=c1[nH]cc(F)c(=O)[nH]1,outcome,[1],inactive
same,AC50,[2],2.82 µM (active)
same,outcome,[3],inactive
same,AC50,[4],0.974 µM (active)
same,AC50,[5],1.2 µM (active)
same,AC50,[6],1.52 µM (active)
same,AC50,[7],0.913 µM (active)
same,AC50,[8],0.607 µM (active)
COc1cc(-c2nc(NC(=O)c3cc4cc(C)cc(C)c4n3CC(=O)O)sc2CCC2CCCCC2)c(OC)cc1Cl,outcome,DIO2 (gene 1734),inactive
same,AC50,DIO3 (gene 1735),8.64 µM (active)
CN[C@H]1CC[C@@H](c2ccc(Cl)c(Cl)c2)c2ccc(S(N)(=O)=O)cc21,AC50,DIO2 (gene 1734),49.3 µM (active)
same,AC50,DIO3 (gene 1735),45.9 µM (active)
CC(=O)Oc1ccccc1C(=O)O,AC50,[1],26.2 µM (active)
same,outcome,[1],inactive
same,outcome,[2],inactive
same,AC50,[3],0.0242 µM (active)
same,outcome,[3],inactive
same,outcome,[4],inactive
same,outcome,[5],inactive
same,outcome,[6],inactive
same,outcome,[7],inactive
same,outcome,[8],inactive
FC(F)(F)C(F)(F)C(F)(F)C(F)(F)C(F)(F)C(F)(F)CCI,outcome,[1],inactive
same,outcome,[2],inactive
same,outcome,[3],inactive
same,outcome,[4],inactive
same,outcome,[5],inactive
same,outcome,[6],inactive
same,outcome,[7],inactive
same,outcome,[8],inactive
C=CCc1ccc(O)c(OC)c1,outcome,[1],inactive
same,outcome,[2],inactive
same,outcome,[3],inactive
same,outcome,[4],inactive
same,outcome,[5],inactive
same,outcome,[6],inactive
same,outcome,[7],inactive
same,outcome,[8],inactive
C[Si]1(C)O[Si](C)(C)O[Si](C)(C)O[Si](C)(C)O1,outcome,[1],inactive
same,outcome,[2],inactive
same,outcome,[3],inactive
same,outcome,[4],inactive
same,outcome,[5],inactive
same,outcome,[6],inactive
same,outcome,[7],inactive
same,outcome,[8],inactive
CCCCCCCCCCCCCO,outcome,DIO2 (gene 1734),inactive
same,AC50,DIO3 (gene 1735),51.8 µM (active)
